Lassa entry inh = qHTS for Inhibitors of binding or entry into cells for Lassa Virus | Lassa virus pseudotype entry inhibition, cell reporter | Potency, µM (highest dose often 37.9 µM), inactives show top-dose activity change, negative = inhibition, actives largely listed as inhibitors | hit rate 1.2% among 300,000; calls by dose curve; tested in HEK293 cells; also: potency is read from the fitted curve at half-maximal effect; % is scaled to controls: 0 for no effect and ±100 for the full control effect; nearly all actives have a fitted effect of over 50% in size
Pf growth 48h = Primary qHTS for delayed death inhibitors of the malarial parasite plastid, 48 hour incubation; AID 504832, 2011; hit rate 5.9% among 310,000; P. falciparum luciferase growth in erythrocytes, 48 h; Potency, µM (top dose mostly 28.7 µM), for the others: at the highest dose activity change, negative = inhibition, most hits filed as inhibitors; also: potency is read from the fitted curve at half-maximal effect; % is scaled to controls: 0 for no effect and ±100 for the full control effect
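First compound was added to culture medium, then infected red cells at 0.1% parasitemia and 2% hematocrit (final). After incubation at 37 C under 5% CO2, luciferase detection reagent was dispensed and light output recorded.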
Cycloheximide cs = Cycloheximide Counterscreen for Small Molecule Inhibitors of Shiga Toxin; max response, %; cell reporter, cycloheximide protein synthesis inhibition counterscreen; AID 2314, 2010; hit rate 12% among 300,000; in the data active = max response mostly above about 13%, no sharp cut-off; inactive = mostly below about 14%; also: read at 38.3 µM for the half of the compounds with a filed dose; 0% is about no effect
Pf growth 96h = Primary qHTS for delayed death inhibitors of the malarial parasite plastid, 96 hour incubation | P. falciparum luciferase reporter growth, 96 h | AID 504834, 2011 | hit rate 6.9% among 320,000 | Potency, µM (top dose mostly 28.7 µM), inactives show at the top dose activity change, negative = inhibition, usual class: inhibitors; also: potency is read from the fitted curve at half-maximal effect; % is scaled to controls: 0 for no effect and ±100 for the full control effect
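Two parasite generations (96 h, 37 C, 5% CO2) of compound exposure in infected erythrocytes (0.05% parasitemia, 2% hematocrit). Luciferase-reporter P. falciparum; decreased luminescence indicates inhibited growth, aimed at apicoplast-acting delayed death.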
MARV entry inh = qHTS for inhibitors of binding or entry into cells for Marburg Virus; Marburg virus pseudotyped entry inhibition, cell reporter; Potency, µM (series often up to 37.8 µM), without a hit: at the highest dose activity change, negative = inhibition, hits mostly inhibitors; hit rate 1.8% among 300,000; calls by dose curve; tested in HEK293 cells; also: potency is read from the fitted curve at half-maximal effect; % is scaled to controls: 0 for no effect and ±100 for the full control effect
Shiga inhibitor = A qHTS for Small Molecule Inhibitors of Shiga Toxin. inhibition, % at 38.7 µM. hit rate 9.2% among 290,000. Vero cells, Shiga toxin protein synthesis inhibition reporter; in the data active = inhibition mostly above about 28%, no sharp cut-off; inactive = mostly below about 43%; also: 0% is about no effect
* hit, by the source's call; [ ] = another dose, or the depositor's remark. Shown are actives, neighbours in structure and some others; about 19% of the full set was active somewhere. Unless noted, calls follow the shape of the dose curve; as a rule, active = well fitted inhibition curve with a large enough effect; inconclusive = small, poorly fitted or top-dose-only effect, or another doubt; inactive = no such curve, though single readings can be large or run the other way.

Results for Cc1nn2c(nc1=O)SCC(c1ccccc1)=N2 ?
Lassa entry inh: inconclusive; Pf growth 48h: 88%; Cycloheximide cs: -2; Pf growth 96h: 15%; MARV entry inh: -3%[46.1 µM]; Shiga inhibitor: 28

What do the screens show for `Cc1cc(C)c2cc(CN(Cc3cccnc3)C(=O)c3ccc(F)cc3)c(Cl)nc2c1`?
Lassa entry inh: inconclusive; Pf growth 48h: 1.5µM*; Cycloheximide cs: -2; Pf growth 96h: inconclusive; MARV entry inh: inconclusive; Shiga inhibitor: -13

Results for COc1cc(SC)ccc1C(=O)OCC(=O)NC1CC1 ?
Pf growth 48h: 18%; Cycloheximide cs: 26*; Pf growth 96h: 34%; MARV entry inh: 27%[46.1 µM]; Shiga inhibitor: 48

What do the screens show for `Cc1ccc(C(=O)NNC(=O)CNc2cccc(Cl)c2)cc1`?
Pf growth 48h: 12%; Cycloheximide cs: -2; Pf growth 96h: inconclusive; Shiga inhibitor: 7

Results for CCOc1ccc(/C=N/NC(=O)C2CC2)cc1OC ?
Pf growth 48h: -4%; Cycloheximide cs: 2; Pf growth 96h: inconclusive; Shiga inhibitor: 4

What do the screens show for `CCCCC(=O)OCC(=O)[C@]1(O)Cc2c(O)c3c(c(O)c2[C@H](OC2CC(NC(=O)C(F)(F)F)C(O)C(C)O2)C1)C(=O)c1c(OC)cccc1C3=O` (stereo not given in full)?
Pf growth 48h: 3.4µM*; Pf growth 96h: 2.4µM*

Results for COC(=O)c1ccccc1NC(=S)N1CCN(c2ccccn2)CC1 ?
Pf growth 48h: -1%; Cycloheximide cs: -3; Pf growth 96h: 21%; Shiga inhibitor: -5

How did O=C(CN1C(=O)C2CC=CCC2C1=O)Nc1nnc(SCc2c(Cl)cccc2Cl)s1 (stereo not given) do in these assays?
Lassa entry inh: -6%; Pf growth 48h: 6%; Cycloheximide cs: -1; MARV entry inh: 20%; Shiga inhibitor: -14

What do the screens show for `CN1CCN(c2ccc(Cl)cc2N)CC1`?
Pf growth 48h: 82%; Cycloheximide cs: 11*; Pf growth 96h: 35%; Shiga inhibitor: 13

How did C[C@H](NC(=O)NCc1cccs1)C(=O)O do in these assays?
Lassa entry inh: -40%[14.3 µM]; Pf growth 48h: 18%; Cycloheximide cs: -2; Pf growth 96h: 2%[5.75 µM]; MARV entry inh: 8%; Shiga inhibitor: 1

How did CC1CCc2sc(C(=O)NCc3ccc(F)cc3)cc2C1 (stereo not given) do in these assays?
Lassa entry inh: 5%; Cycloheximide cs: 14; Pf growth 96h: 55%; MARV entry inh: -6%; Shiga inhibitor: 25

Results for Cc1nc(-c2ccccn2)nc(N(C)c2ccccc2)c1Cl ?
Pf growth 48h: 1.7µM*; Cycloheximide cs: 20; Pf growth 96h: 1.2µM*; Shiga inhibitor: 22

How did O=C1c2cccc3c2[C@@H](CCC3)CN1[C@@H]1CN2CCC1CC2 do in these assays?
Pf growth 48h: 12µM*; Pf growth 96h: -104%

What do the screens show for `COc1cccc(C(=O)COC(=O)c2cc(-c3cccs3)nc3ccccc23)c1`?
Lassa entry inh: 5%[46.1 µM]; MARV entry inh: -1%[46.1 µM]

What do the screens show for `Nc1nnc(CC(=O)N/N=C/c2ccc(-c3ccc(F)cc3)o2)s1`?
Lassa entry inh: 17%[46.1 µM]; Pf growth 48h: 25%; Cycloheximide cs: -2; Pf growth 96h: 24%; MARV entry inh: -1%[46.1 µM]; Shiga inhibitor: -1

How did O=C(c1ccco1)N(Cc1ccco1)c1ccc(O)cc1 do in these assays?
Lassa entry inh: -19%; Pf growth 48h: inconclusive; Cycloheximide cs: 2; Pf growth 96h: 9.3µM*; MARV entry inh: -1%; Shiga inhibitor: 7

Results for Cc1cccc(NC(=O)CCN2CCCCC2)c1 ?
Lassa entry inh: 1%; Pf growth 48h: 9%; Cycloheximide cs: -4; Pf growth 96h: 287%; MARV entry inh: -11%; Shiga inhibitor: -6

Results for CCN(CC)S(=O)(=O)c1cccc(NC(=O)c2ccccc2Br)c1 ?
Lassa entry inh: -18%; Pf growth 48h: 10µM*; Cycloheximide cs: -1; Pf growth 96h: inconclusive; MARV entry inh: -18%[46.1 µM]; Shiga inhibitor: 30

What do the screens show for `Cc1ccc(-n2c(=O)c3c(cnn3C)n(CC(=O)Nc3ccccc3C)c2=O)cc1`?
Lassa entry inh: 23%[46.1 µM]; MARV entry inh: inconclusive

What do the screens show for `CN(CC(=O)Nc1ccccc1Cl)C1CCS(=O)(=O)C1` (stereo not given)?
Pf growth 48h: 2%; Pf growth 96h: 4%

Results for CC(=O)Nc1ccc(OC(=O)c2cc3ccccc3oc2=O)cc1 ?
Lassa entry inh: 5%; Pf growth 48h: 19%; Cycloheximide cs: 7; Pf growth 96h: 12µM*; MARV entry inh: -1%; Shiga inhibitor: 12

What do the screens show for `CC(=O)Nc1ccc(Nc2nc(C)c([N+](=O)[O-])c(Nc3ccc(NC(C)=O)cc3)n2)cc1`?
Lassa entry inh: -10%; Pf growth 48h: -26%; Cycloheximide cs: -3; Pf growth 96h: 2.1µM*; MARV entry inh: inconclusive; Shiga inhibitor: -11

How did O=c1c(-c2ccc(Br)cc2)coc2c(CN3CCCCC3)c(O)ccc12 do in these assays?
Pf growth 48h: 1.7µM*; Cycloheximide cs: -1; Pf growth 96h: 2.3µM*; Shiga inhibitor: -5

Results for O=C(Cn1nnc2sc3c(c2c1=O)CCCC3)Nc1ccc(F)c(Cl)c1 ?
Lassa entry inh: 15%[46.1 µM]; MARV entry inh: -2%[46.1 µM]

What do the screens show for `O=C(/C=C\c1ccccc1OC(=O)c1ccccc1F)c1cc2ccccc2o1`?
Lassa entry inh: inconclusive; Pf growth 48h: 87%; Cycloheximide cs: 44*; Pf growth 96h: -20%; MARV entry inh: inconclusive; Shiga inhibitor: 63

Results for Brc1ccc(-c2csc(N3CCC(c4ccccc4)C3)n2)cc1 (stereo not given) ?
Lassa entry inh: -12%; Pf growth 48h: 31%; Cycloheximide cs: 8; Pf growth 96h: 8.3µM*; MARV entry inh: 13%; Shiga inhibitor: -9

What do the screens show for `O=C(Nc1cccc(N=Cc2cc(Cl)cc(Br)c2O)c1)c1ccco1`?
Lassa entry inh: -6%; Pf growth 48h: inconclusive; Cycloheximide cs: -1; Pf growth 96h: 33%; MARV entry inh: inconclusive; Shiga inhibitor: -9

What do the screens show for `COc1cc(-c2nnc(SCC(=O)/C(C#N)=C(\C)N)o2)cc(OC)c1OC`?
Lassa entry inh: -2%; Pf growth 48h: inconclusive; Cycloheximide cs: -1; Pf growth 96h: 9.3µM*; MARV entry inh: 1%; Shiga inhibitor: -13

Screening data (PubChem BioAssay)
